TMEM16A act: activators or potentiators of mouse TMEM16A chloride channel; 340,000 compounds, 0.3% hits; B-score at 10 µM; Q8BHY3; HEK293 TMEM16A/YFP-H148Q/I152L, iodide quench fluorescence; hits give low values;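 active means fluorescence-ratio B-score plate-corrected deviation score at least 3 library SD below zero, with starting fluorescence score within 5 deviations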;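 further: channel opened by trigger with iodide after compound preincubation; score built on the fluorescence ratio of max minus min over baseline; more negative score means more quench and so TMEM16A activation or potentiation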
KLF5 inh: inhibitors of KLF5 expression | DLD-1 KLF5 promoter-luciferase reporter, luminescence | inhibition, % at 5 µM | 290,000 compounds, 0.23% hits | AID 1700;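 active means inhibition above a per-plate limit of that plate's mean compound inhibition plus 3 SD, cut at about 60% in these data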;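 further: 0% = DMSO wells and 100% = LY294002 at 200 µM; higher means less KLF5 promoter-driven luciferase light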
Jurkat NFkB inh: inhibitors of the PMA/ionomycin-induced NF-kB reporter in Jurkat cells. PMA/ionomycin-induced NF-kB luciferase reporter, luminescence. inhibition, % at 4 µM. 330,000 compounds, 0.53% hits. AID 435003; in the data active means inhibition above about 50%
697 NFkB inh: lowers PMA/ionomycin-induced NF-kB signal in 697 B cells. 697 B-cell NF-kB luciferase reporter, 16 h. inhibition, % at 4 µM. 330,000 compounds, 0.33% hits; in the data active means inhibition above about 35%
ANO1 block: inhibitors of mouse TMEM16A calcium-activated chloride channel | HEK293 TMEM16A/YFP iodide influx fluorescence, ionomycin | 310,000 compounds, 1.2% hits | Q8BHY3 | AID 588511 | normalized B-score (activity score, 25-100; higher = stronger inhibition) at 10 µM;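 active means ratio plate-corrected score three or more library SD toward inhibition, starting fluorescence score within five deviations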;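 further: score derived from kinetic fluorescence span divided by baseline fluorescence per well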
aSyn 5UTR inh: MLPCN primary screen, SNCA 5' untranslated region | inhibition, % (tested at 7.5 µM) | alpha-synuclein 5'UTR reporter, inhibitor activity | 300,000 compounds, 0.82% hits | AID 1813; in the data active means inhibition above about 60%;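 further: H4 neuroglioblastoma cells stably carrying SNCA 5'UTR luciferase fusion; 0% = DMSO wells and 100% = positive control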
TMEM16A reconf: reconfirmed blocker of mouse TMEM16A calcium-activated chloride channel | shares compounds with ANO1 block | HEK293 TMEM16A/YFP-H148Q, iodide quench fluorescence; ionomycin added to raise cell calcium | inhibition, % at 10 µM | 2,300 compounds, 39% hits | AID 652189;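 active means mean duplicate percent inhibition, scaled so buffer wells are 0 and the reference blocker 100, over three buffer SD above buffer mean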
TMEM16A Ca cntr: calcium mobilization counter-screen hit for TMEM16A inhibitor series; TMEM16A/YFP HEK293, Fluo4 calcium mobilization; 2,300 compounds, 2% hits; calcium response (% of ionomycin), % at 10 µM; shares compounds with ANO1 block;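 active means duplicate-averaged calcium signal over 20% of the ionomycin maximum, relative to buffer baseline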;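 further: each well's signal is peak minus trough fluorescence divided by its pre-addition baseline; 0% = buffer wells and 100% = ionomycin wells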
Parental YFP cnt: parental YFP-HEK293 iodide quench counter-screen activity; shares compounds with ANO1 block; ionomycin; YFP ratio F(max-min)/F0 at 10 µM; 2,300 tested, under 10 active;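 active means yellow fluorescent protein signal ratio exceeding the buffer control mean by over 5 SD of those controls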;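 further: ratio is mean of duplicate wells from kinetic YFP trace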
ClC-1 inh: rat ClC-1 inhibition, TMEM16A specificity screen | shares compounds with ANO1 block | CHO ClC-1-YFP, iodide influx fluorescence quench; iodide control reads 0, buffer control 100 | ratio percent, % at 10 µM | 2,300 tested, under 10 active;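 active means duplicate-mean ratio percent above the mean of iodide-only control wells, which defines zero, plus 5 of their SD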;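 further: higher percent means stronger block of ClC-1 iodide influx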
Target sequence (P35524 whole entry, looked up): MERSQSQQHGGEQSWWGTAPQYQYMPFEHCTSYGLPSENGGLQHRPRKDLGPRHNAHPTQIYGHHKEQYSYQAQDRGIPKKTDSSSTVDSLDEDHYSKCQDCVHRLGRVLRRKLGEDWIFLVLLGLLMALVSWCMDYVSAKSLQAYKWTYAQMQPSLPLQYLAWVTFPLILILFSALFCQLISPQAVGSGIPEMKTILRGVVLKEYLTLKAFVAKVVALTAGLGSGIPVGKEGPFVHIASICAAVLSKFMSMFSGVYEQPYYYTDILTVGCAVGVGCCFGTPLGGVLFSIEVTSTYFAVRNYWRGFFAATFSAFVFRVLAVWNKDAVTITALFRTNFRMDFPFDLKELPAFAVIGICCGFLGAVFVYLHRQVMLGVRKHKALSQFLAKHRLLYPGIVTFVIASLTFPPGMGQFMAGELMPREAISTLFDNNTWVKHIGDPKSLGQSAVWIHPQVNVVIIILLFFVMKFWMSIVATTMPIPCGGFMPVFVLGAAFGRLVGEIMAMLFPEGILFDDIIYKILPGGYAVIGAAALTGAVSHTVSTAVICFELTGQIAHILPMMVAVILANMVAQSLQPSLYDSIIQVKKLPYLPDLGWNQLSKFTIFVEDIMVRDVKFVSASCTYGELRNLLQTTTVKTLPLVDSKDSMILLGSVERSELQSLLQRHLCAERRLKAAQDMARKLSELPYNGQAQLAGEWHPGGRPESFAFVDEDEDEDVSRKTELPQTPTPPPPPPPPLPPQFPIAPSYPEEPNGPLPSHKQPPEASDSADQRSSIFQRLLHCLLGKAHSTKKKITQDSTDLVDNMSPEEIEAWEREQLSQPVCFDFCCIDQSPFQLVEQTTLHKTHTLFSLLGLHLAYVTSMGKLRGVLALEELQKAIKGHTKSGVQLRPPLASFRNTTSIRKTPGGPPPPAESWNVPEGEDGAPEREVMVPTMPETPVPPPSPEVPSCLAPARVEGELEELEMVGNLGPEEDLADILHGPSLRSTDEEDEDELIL
Starred values were filed as active, the others as inactive; i = inactive; nt = no result given. Shown are actives, neighbours in structure and some others; about 2.5% of the full set was active somewhere.

SMILES | TMEM16A act | KLF5 inh | Jurkat NFkB inh | 697 NFkB inh | ANO1 block | aSyn 5UTR inh | TMEM16A reconf | TMEM16A Ca cntr | Parental YFP cnt | ClC-1 inh
Cc1cccc(NC(=O)/C(C#N)=C\c2cccnc2)c1 | i | -34 | 4 | 12 | 25* | -36 | 28%* | i | -0.98 | -12
CC(CC(=O)N1CCN(S(=O)(=O)c2ccc([N+](=O)[O-])cc2)CC1)c1ccccc1 (configuration not stated) | i | nt | 5 | 17 | nt | nt | nt | nt | nt | nt
COc1ccccc1C(=O)NCC(c1cccs1)N1CCc2ccccc21 (configuration not stated) | i | nt | -1 | -2 | 25* | 10 | i | i | -0.85 | -5
Cc1ccc(C(=O)N/C(=C/c2ccc(N(C)C)cc2)C(=O)NCC2CCCO2)cc1 (configuration not stated) | i | -33 | 1 | -4 | i | 12 | nt | nt | nt | nt
CC(=O)Nc1cccc(NC(=O)CSc2ccc(-c3ccccn3)nn2)c1 | i | -18 | 21 | 9 | i | 52 | nt | nt | nt | nt
Cc1ccc(N(C)S(=O)(=O)c2cc(-c3cnc(C4CC4)o3)ccc2C)cc1 | i | 2 | 15 | -10 | 100* | 9 | 20%* | i | -1.4 | -9
CCCc1cc(C(=O)Cc2ccc(C(=O)OCC)o2)c(O)cc1O | i | 9 | -1 | -4 | 100* | 5 | 66%* | i | -0.84 | -1
COc1ccccc1N1CCN(C(c2ccc(Cl)cc2)c2nnnn2C(C)(C)C)CC1 (configuration not stated) | i | -13 | 16 | 5 | 100* | 25 | i | i | -1.2 | -22
Cc1ccc(NC(=O)CC2=NC(=O)C(CC(=O)Nc3ccccc3F)S2)cc1 (configuration not stated) | i | -50 | -27 | -26 | i | -26 | i | i | -1 | 1
CN(Cc1ccccc1)C(=O)[C@@H]1CCCN1S(=O)(=O)c1ccc(Cl)cc1 | i | -13 | 7 | 5 | i | 11 | nt | nt | nt | nt
COc1cc(C(=O)NCC(c2cccs2)N2CCc3ccccc32)cc(OC)c1OC (configuration not stated) | i | nt | 15 | 0 | i | 12 | nt | nt | nt | nt
Cc1ccc(SCC(=O)N(Cc2nc(-c3ccccc3)no2)C(C)C)cc1 | i | 4 | 8 | -1 | 100* | -37 | i | i | -1.2 | -5
CNC(=O)c1ccc(-c2cc3onc(-c4ccccc4)c3c(=O)n2C)cc1 | i | nt | -107 | -171 | nt | nt | nt | nt | nt | nt
COc1cc(NC(=O)CN2C(=O)CN(C)C2=O)c(C)cc1[N+](=O)[O-] | i | -6 | 4 | 10 | i | -10 | nt | nt | nt | nt
O=C(NCc1cccc(Cl)c1)c1cccc(OC2CCN(C(=O)C3CC3)CC2)c1 | i | -9 | 19 | -45 | 100* | 5 | i | i | -1.1 | -17
CCOC(=O)Cc1csc(SCC(=O)Nc2cccc(Cl)c2)n1 | i | -31 | -5 | -5 | 100* | 4 | 26%* | i | -0.92 | -17
O=C(CCC(=O)N1CCN(S(=O)(=O)c2ccccc2Cl)CC1)c1ccccc1 | i | nt | -5 | -6 | nt | nt | nt | nt | nt | nt
COCCN1C2=C(C(=O)CC(C)(C)C2)C(c2ccc(OC)c(OC)c2)C2=C1CC(C)(C)CC2=O | i | 8 | 8 | 12 | i | -5 | nt | nt | nt | nt
O=C(Nc1ccc(OCc2ccccc2)cc1)c1cccnc1 | i | -47 | 14 | -34 | i | -59 | nt | nt | nt | nt
CC(=O)c1cccc(S(=O)(=O)Nc2ccc3nc(C)sc3c2)c1 | i | -1 | 1 | -10 | 100* | -2 | i | i | -0.96 | -10
Cc1csc2c(N3CCN(C(=S)Nc4ccc(C(F)(F)F)cc4)CC3)ncnc12 | i | -3 | 3 | 3 | 100* | 12 | i | i | -1.1 | -18
CCCN(CC(=O)c1cc(C)n(C)c1C)S(=O)(=O)c1cccc(C(F)(F)F)c1 | i | 7 | 2 | -5 | 100* | 2 | i | i | -0.85 | -6
Cc1ccc(C)c(Oc2nnnn2-c2ccccc2)c1 | i | -7 | 6 | -3 | i | -10 | nt | nt | nt | nt
CCCOc1ccccc1C1CC(=O)NC(C)=C1C(=O)OCC(C)C (configuration not stated) | i | -15 | -7 | -40 | i | 16 | nt | nt | nt | nt
Cc1cc(C)n2c(Nc3ccc4c(c3)OCCO4)c(-c3ccc(C)o3)nc2n1 | i | -78 | -62 | -84 | i | -33 | i | i | -1.2 | 0
SMILES | TMEM16A act | KLF5 inh | Jurkat NFkB inh | 697 NFkB inh | ANO1 block | aSyn 5UTR inh | TMEM16A reconf | TMEM16A Ca cntr | Parental YFP cnt | ClC-1 inh
CCc1nc2sc3ccccc3c(=O)c2c(=O)n1CCOC | i | 8 | -2 | -14 | 25* | -10 | i | i | -1.1 | -12
CCCc1cc(C(N)=O)c(NC(C)=O)s1 | i | -28 | 0 | 29 | 100* | 25 | i | i | -0.92 | -14
O=C(Nc1ccc(NC(=O)c2ccccc2Cl)nc1)c1ccco1 | i | -55 | -23 | -8 | i | -102 | nt | nt | nt | nt
O=S1(=O)CC/C(=N\O)c2ccccc21 | i | -69 | 2 | 7 | 25* | -9 | i | i | -1.2 | -4
CCc1cc(C(=O)Cc2nc3ccccc3[nH]2)c(O)cc1O | nt | -36 | -15 | -6 | i | -183 | nt | nt | nt | nt
COc1cccc(CNc2cnc3ccccc3c2)c1O | i | -151 | -72 | -162 | 25* | -219 | 26%* | i | -0.94 | -13
Cc1cccc(S(=O)(=O)C(C#N)c2nc3ccccc3nc2N2CC(C)OC(C)C2)c1 (configuration not stated) | i | -26 | -9 | -4 | 25* | -4 | 18%* | i | -0.87 | -17
COc1ccccc1NS(=O)(=O)c1cccc(C(=O)NNC(=O)C(C)NC(=O)c2ccco2)c1 (configuration not stated) | i | nt | 3 | 2 | nt | nt | nt | nt | nt | nt
Nc1cc(S(=O)(=O)Nc2ccc(Cl)cc2)ccc1N1CCOCC1 | i | -15 | 9 | -21 | 25* | -4 | i | i | -1.1 | -22
COC(=O)c1ccc(NS(=O)(=O)c2ccc(OC)cc2)cc1 | i | -20 | 7 | 8 | 100* | -1 | i | i | -1.1 | -14
CCOc1ccc(C(=O)NCC(=O)NNC(=O)c2ccco2)cc1OCC | i | nt | 3 | 13 | nt | nt | nt | nt | nt | nt

Bioassay records from PubChem BioAssay.
